Values joined by “and” are separate entries in the source; they are usually repeats but may differ in a detail not shown here. Equal entries are not always repeated. A number with no mark means an inactive call. The call rests on the fitted dose curve.

A short description of the assay: qHTS drug screen for cell cycle checkpoint inhibitors in PARPi-resistant BRCA-mutant ovarian cancer cell lines. (AID 1963452). To be noted: PEO1/OlaR viability, CellTiter-Glo luminescence, 96 h; stronger effect = lower value. The method in brief:
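PEO1, PEO4 and PEO1/OlaR ovarian cancer cells, 600 per well, exposed 96 h at 37C to a dilution series. Viability read by CellTiter-Glo luminescence, normalized to DMSO and empty wells; activity summarized as Z-AUC.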
On to `CCOc1ccc(Cc2cc([C@@H]3O[C@H](CO)[C@@H](O)[C@H](O)[C@H]3O)ccc2Cl)cc1`, for which the Z-AUC is 1.26. With `COC(=O)[C@H]1[C@@H](O)[C@@]2(O)c3c(OC)cc(O[C@@H]4O[C@@H]([C@@H](O)CO)CO[C@H]4OC)cc3O[C@@]2(c2ccc(OC)cc2)[C@@H]1c1ccccc1`, the Z-AUC is 1.19. For `O=C(NCc1ccc(S(=O)(=O)c2cccc(C(F)(F)F)c2)cc1)c1cnc2[nH]ncc2c1` the value was -2.19; for `COC[C@@H](c1ccc(C(F)(F)F)cc1)N1CCN(C2(C)CCN(C(=O)c3c(C)ncnc3C)CC2)C[C@@H]1C`, 1.18.

As for `Cc1c(F)cccc1NC(=O)Nc1ccc(Cl)c(S(=O)(=O)[C@H]2CCCNC2)c1O`, the Z-AUC was 1.68. For `Cc1ccc(-c2nc(N)nc3c2nnn3Cc2cccc(CO[C@H]3CCOC3)n2)o1` the value was -1.33.

In the case of `CCNC(=O)Nc1ccc(Oc2ncnc(N)c2/C=N/OC)cc1Cl`, the Z-AUC is 1.52. The result for `COc1cccc(-c2c(C)n(Cc3c(F)cccc3C(F)(F)F)c(=O)n(C[C@H](NCCCC(=O)O)c3ccccc3)c2=O)c1F` reads 1.28 and 1.27; that for `C=CC(=O)N1CCC(CNc2ncnc(N)c2-c2ccc(Oc3ccccc3)cc2)CC1`, 1.54. For `O=C1CC[C@H](N2Cc3c(OCc4ccc(CN5CCOCC5)cc4)cccc3C2=O)C(=O)N1` the value was 1.34. For `C[C@@H]1C(=O)OC2[C@H](O)[C@]34[C@H]5C[C@@H](C(C)(C)C)[C@]36[C@@H](OC(=O)[C@@H]6O)O[C@@]4(C(=O)O5)[C@]21O` (stereo not given in full) the value was 1.19. As to `O=C(Nc1nccs1)C(c1cc(F)ccc1O)N1Cc2ccccc2C1=O` (stereo not given), the Z-AUC was -0.378. The result for `C=CC(=O)N1CCC[C@H](n2c(=O)n(-c3ccc(Oc4ccccc4)cc3)c3c(N)ncnc32)C1` reads -0.0902. The result for `COc1cc(C(=O)NC(N)=Nc2ccc(C)c(NC(=O)c3ccc(-c4ccccc4)cc3)c2)cc(OC)c1OC` reads 0.647; that for `COC(=O)C1=C(C)NC(c2ncc(F)cc2F)=N[C@H]1c1ccc(F)cc1Cl`, 0.0263; that for `COc1ccc(COc2ccc(Cc3cnc(N)nc3N)cc2OC)cc1`, 0.614. For `CC1(C)C(N(O)C(=O)Nc2ccc(Cl)cc2)N(c2ccc(Cl)cc2)C(=O)N1CC(=O)N/N=C/C=C/c1ccc([N+](=O)[O-])o1` (stereo not given) the value was 1.66. Take `Cc1cc(-c2cnn3c(NCC4CC(C)(O)C4)cc(Oc4cccnc4)nc23)ccc1C(=O)NC1CC1` (stereo not given): the Z-AUC was -0.227. For `Cn1c(-c2ccccc2C(F)(F)F)nnc1C12CCC(c3noc(C4CC(F)(F)C4)n3)(CC1)CC2` the value was 1.42; for `C[C@]12CC[C@H](O)CC1=CC[C@@H]1[C@@H]2CC[C@]2(C)C(c3cccnc3)=CC[C@@H]12`, 0.978; for `Cc1cc(C)cc(Oc2ccc(CNC(=O)[C@H](C)N)cc2C)c1`, 1.6. The result for `Cn1cc(-c2nc(N[C@@H]3CCCC[C@@H]3N)c(F)c3c2C(=O)NC3)cn1` reads 0.172. The result for `c1ccc(CNCc2ccc(CN3CCCNCCNCCCNCC3)cc2)nc1` reads 1.17; that for `CN1C(=O)N[C@H](Cc2c[nH]c3c(Cl)cccc23)C1=O`, 0.358. Regarding `Cc1ccc(NS(=O)(=O)c2ccc3c(c2)C2C=CCC2C(c2ccc(C(=O)O)cc2)N3)cc1C` (stereo not given), the Z-AUC is -0.665. The result for `O=C(Nc1ccccc1)Nc1ccc(-c2ccc(C(=O)[C@@H]3CCC[C@H]3C(=O)O)cc2)cc1` reads 1.01; that for `CCS(=O)(=O)c1ccc2oc(-c3ccc4ccccc4c3)nc2c1`, -0.19; that for `C[C@]12CCC3=C4CCC(=O)C=C4CC[C@H]3[C@@H]1CC[C@@]2(O)CC#N`, 1.33. The result for `CC(C)=CCC[C@](C)(O[C@@H]1O[C@H](CO[C@@H]2O[C@H](CO)[C@@H](O)[C@H](O)[C@H]2O)[C@@H](O)[C@H](O)[C@H]1O)[C@H]1CC[C@]2(C)[C@@H]1[C@H](O)C[C@@H]1[C@@]3(C)CC[C@H](O[C@@H]4O[C@H](CO)[C@@H](O)[C@H](O)[C@H]4O[C@@H]4O[C@H](CO)[C@@H](O)[C@H](O)[C@H]4O)C(C)(C)[C@@H]3CC[C@]12C` reads 1.47; that for `N=C1S/C(=C\c2ccc(-c3ccc4c(c3)C(=O)NC4=O)o2)C(=O)N1c1ccc(Br)cc1`, 0.761.

(Values after PubChem BioAssay (NCATS).)
